From PubChem BioAssay come the findings set out here.

The nature of assay [1]: antimalarial activity against Dd2 strain (AID 2302;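 active = growth inhibition above 50% at the single 2 µM test dose, taken to imply half-maximal potency below 2 µM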;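 also: 0% = DMSO untreated growth and 100% = chloroquine plus artemisinin killed control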). The following applies: P. falciparum Dd2 in RBCs, LDH growth readout, 72 h; at 2 µM; stronger effect = higher value.
Assay [2] can be described thus: human hepatoma cell viability loss – ATP luminescence, cytotoxicity control for P. falciparum antimalarial project, primary screen (AID 2303;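 active = inhibition above 50%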;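 also: 0% = DMSO wells and 100% = digitonin-killed cells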). The conditions noted are these: HepG2 viability, 24-48 h, at 10 µM, stronger effect = higher value.
In assay [3] the target is L-lactate dehydrogenase (Plasmodium falciparum (isolate CDC / Honduras)) (UniProt Q27743). As to the kind of experiment: PfLDH activity inhibition – cell lysate, 3D7 strain, counter-screen for P. falciparum growth inhibition project (AID 2304).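 Also: 0% = vehicle and 100% = reference inhibitor.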 The following applies: P. falciparum 3D7 crude extract, LDH APAD/NBT absorbance; at 2 µM; stronger effect = higher value.
L-lactate dehydrogenase (Plasmodium falciparum (isolate CDC / Honduras)), sequence (Q27743 whole entry, looked up): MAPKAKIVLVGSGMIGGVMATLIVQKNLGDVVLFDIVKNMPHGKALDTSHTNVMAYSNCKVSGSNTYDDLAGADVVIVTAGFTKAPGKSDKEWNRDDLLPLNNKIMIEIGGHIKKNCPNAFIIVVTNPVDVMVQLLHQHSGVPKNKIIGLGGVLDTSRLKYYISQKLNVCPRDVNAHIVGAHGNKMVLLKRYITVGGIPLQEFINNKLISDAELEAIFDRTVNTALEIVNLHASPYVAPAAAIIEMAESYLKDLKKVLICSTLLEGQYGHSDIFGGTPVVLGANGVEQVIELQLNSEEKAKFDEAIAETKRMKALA
Assay [4] is described as follows: inhibition of 3D7 malaria parasite growth – strain 3D7 (AID 2306).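 Also: 0% = DMSO wells and 100% = chloroquine plus artemisinin control wells.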 The conditions noted are these: P. falciparum 3D7 erythrocytic growth, LDH absorbance, 72 h; at 2 µM; stronger effect = higher value.
In assay [5] the target is Calcium-dependent protein kinase 1 (Plasmodium falciparum (isolate 3D7)) (UniProt P62344). Nature of the assay: PfCDPK1 kinase inhibitors, biochemical, TCAMS library (AID 1159585; cut-off not given, nearly all actives have IC50 up to about 0.98 µM;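 also: inhibitors leave more ATP so luminescence rises with inhibition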). The following applies: recombinant PfCDPK1, Kinase-Glo ATP depletion luminescence.
Calcium-dependent protein kinase 1 (Plasmodium falciparum (isolate 3D7)), sequence (P62344 whole entry, looked up): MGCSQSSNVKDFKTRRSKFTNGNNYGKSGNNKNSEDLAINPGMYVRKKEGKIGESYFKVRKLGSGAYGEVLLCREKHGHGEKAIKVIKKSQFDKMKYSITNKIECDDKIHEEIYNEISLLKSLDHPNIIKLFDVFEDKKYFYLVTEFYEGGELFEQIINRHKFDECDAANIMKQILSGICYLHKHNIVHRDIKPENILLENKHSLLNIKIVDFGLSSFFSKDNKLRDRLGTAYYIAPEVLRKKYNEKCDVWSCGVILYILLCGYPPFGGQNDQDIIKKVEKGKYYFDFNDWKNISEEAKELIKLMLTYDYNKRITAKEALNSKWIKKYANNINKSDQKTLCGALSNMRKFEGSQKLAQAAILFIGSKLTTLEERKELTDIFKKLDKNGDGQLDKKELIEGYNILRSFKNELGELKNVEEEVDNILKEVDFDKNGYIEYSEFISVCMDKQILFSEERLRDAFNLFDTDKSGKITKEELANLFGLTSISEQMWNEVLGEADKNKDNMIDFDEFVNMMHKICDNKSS
For assay [6], the target named is Plasmodium falciparum protein kinase 6 (PK6, PF3D7_1337100) (UniProt Q8IDW1). As to the kind of experiment: PfPK6 kinase inhibitors, biochemical, TCAMS library (AID 1159586). The following applies: recombinant PfPK6, Kinase-Glo ATP depletion luminescence.
Plasmodium falciparum protein kinase 6 (PK6, PF3D7_1337100), sequence (Q8IDW1 1-305): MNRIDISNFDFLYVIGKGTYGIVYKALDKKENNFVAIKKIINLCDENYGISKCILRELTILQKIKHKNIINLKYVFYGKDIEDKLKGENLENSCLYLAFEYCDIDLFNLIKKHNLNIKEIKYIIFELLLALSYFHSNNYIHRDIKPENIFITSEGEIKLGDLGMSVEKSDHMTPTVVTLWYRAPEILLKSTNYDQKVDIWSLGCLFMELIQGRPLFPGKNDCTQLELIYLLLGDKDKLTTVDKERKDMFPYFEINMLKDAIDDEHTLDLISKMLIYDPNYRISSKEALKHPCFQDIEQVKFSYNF
The target of assay [7] is Protein kinase 7 (PK7), Plasmodium falciparum 3D7 (PF3D7_0213400) (UniProt Q7YTF7). Nature of the assay: inhibition of Plasmodium PK7 catalytic activity – biochemical, TCAMS antimalarial set, Kinase-Glo luminescence (AID 1159587). The following applies: recombinant PfPK7, Kinase-Glo ATP depletion luminescence.
Protein kinase 7 (PK7), Plasmodium falciparum 3D7 (PF3D7_0213400), sequence (Q7YTF7 1-343): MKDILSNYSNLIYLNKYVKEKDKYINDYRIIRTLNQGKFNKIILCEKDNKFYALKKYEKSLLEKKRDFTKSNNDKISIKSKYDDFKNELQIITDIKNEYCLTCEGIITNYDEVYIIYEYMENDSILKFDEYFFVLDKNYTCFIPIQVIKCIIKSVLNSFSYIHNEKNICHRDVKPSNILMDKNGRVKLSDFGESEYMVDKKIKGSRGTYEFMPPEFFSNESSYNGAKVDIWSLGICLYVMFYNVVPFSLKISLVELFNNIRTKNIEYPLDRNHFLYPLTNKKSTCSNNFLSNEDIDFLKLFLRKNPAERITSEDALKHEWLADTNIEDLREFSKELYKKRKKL
For assay [8], the target named is Calcium-dependent protein kinase 4 (Plasmodium falciparum (isolate 3D7)) (UniProt Q8IBS5). Nature of the assay: PfCDPK4 kinase inhibitors, biochemical, TCAMS library (AID 1159588; cut-off not given, nearly all actives have IC50 up to about 0.91 µM). The conditions noted are these: recombinant PfCDPK4, Kinase-Glo ATP depletion luminescence.
Calcium-dependent protein kinase 4 (Plasmodium falciparum (isolate 3D7)), sequence (Q8IBS5 whole entry, looked up): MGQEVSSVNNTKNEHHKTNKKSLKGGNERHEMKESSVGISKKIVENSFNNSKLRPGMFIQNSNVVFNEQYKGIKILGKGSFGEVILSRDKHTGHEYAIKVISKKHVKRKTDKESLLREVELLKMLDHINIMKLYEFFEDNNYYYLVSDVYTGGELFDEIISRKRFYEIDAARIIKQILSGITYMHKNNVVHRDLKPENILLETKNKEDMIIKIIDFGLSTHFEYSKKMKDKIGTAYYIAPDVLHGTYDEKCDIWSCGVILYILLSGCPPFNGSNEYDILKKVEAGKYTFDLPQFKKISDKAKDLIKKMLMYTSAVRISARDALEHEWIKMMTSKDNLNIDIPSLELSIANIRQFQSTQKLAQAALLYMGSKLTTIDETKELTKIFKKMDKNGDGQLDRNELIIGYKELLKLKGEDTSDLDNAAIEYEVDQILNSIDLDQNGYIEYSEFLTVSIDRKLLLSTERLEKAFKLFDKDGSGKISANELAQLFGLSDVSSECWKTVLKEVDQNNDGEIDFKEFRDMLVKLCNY

Where “and” joins values, the source holds several entries; their conditions need not be identical. Identical values can stand only once. For some assays here: Measured potencies and affinities stand elsewhere. A structure can be active in one record and inactive in another. Calls of active or inactive are those of the source. Unless noted, no rule for the calls is given here.

Turning to `CC(=O)Nc1ccc(CN2CCC(N(C)c3cc(NC(=O)c4cccs4)ccn3)CC2)cc1`, the growth inhibition was 43% (inactive) in assay [1] and 101% (active) in assay [4]. The inhibition in assay [2] was -1% (inactive); in assay [3] it was 2% (inactive). The result in assay [5], in assay [6], in assay [7] and in assay [8] was inactive.

Regarding `O=C(NC1CCN(CCc2c[nH]c3ccc(F)cc23)CC1)c1ncc(-c2ccccc2)[nH]1`, the growth inhibition in assay [1] is 69% (active); in assay [4], 102% (active). For the same molecule, the inhibition is -3% (inactive) in assay [2] and -1% (inactive) in assay [3]. Besides, the outcome in assay [5], in assay [6], in assay [7] and in assay [8] was inactive.

Regarding `O=C(/C=C/c1ccc(Cl)c(Cl)c1)NCCC1CCC(N2CCC(c3c[nH]c4ccccc34)CC2)CC1` (configuration not stated), the growth inhibition is 99% (active) in assay [1] and 102% (active) in assay [4]. Also, the figures for the inhibition in assay [2] and in assay [3] were 91% (active) and -1% (inactive), respectively. Besides, the outcome in assay [5], in assay [6], in assay [7] and in assay [8] was inactive.

Take `COC(=O)c1ccc(CC(C)NCC(O)c2cccc(Br)c2)cc1` (configuration not stated): the results for the growth inhibition in assay [1] and in assay [4] were 88% (active) and 99% (active), respectively. The inhibition in assay [2] was -6% (inactive); in assay [3] it was -2% (inactive). In addition, the result in assay [5], in assay [6], in assay [7] and in assay [8] was inactive.

For `CCOc1ccc2nccc([C@@H](O)[C@@H]3C[C@@H]4CCN3C[C@@H]4CC)c2c1`, the growth inhibition in assay [1] is 99% (active) and 51% (active); in assay [4] it was 98% (active) and 99% (active). Moreover, the inhibition in assay [2] was 24% (inactive) and 1% (inactive); in assay [3], 2% (inactive) and -2% (inactive). Further, the result in assay [5], in assay [6], in assay [7] and in assay [8] was inactive.

Regarding `O=C(/C=C/c1ccc(F)c(C(F)(F)F)c1)N1CCC(CN2CCC(c3c[nH]c4ccccc34)CC2)CC1`, the growth inhibition is 1% (inactive) in assay [1] and 98% (active) in assay [4]. The inhibition in assay [2] is 23% (inactive); in assay [3], 2% (inactive). In addition, the outcome in assay [5], in assay [6], in assay [7] and in assay [8] was inactive.

`COc1ccc(-c2ccccc2)cc1NC(=S)NC1CCC(CN2CCC(c3c[nH]c4ccccc34)CC2)CC1` (configuration not stated): the growth inhibition was 98% (active) and 95% (active) in assay [1]; 102% (active) and 100% (active) in assay [4]. For the same molecule, the inhibition in assay [2] was 51% (active) and 27% (inactive); in assay [3], -7% (inactive) and -5% (inactive). The result in assay [5], in assay [6], in assay [7] and in assay [8] was inactive.

For the molecule `COCCNCc1cccc(-c2cccc(CN(C(=O)Nc3ccccc3)C3CCN(Cc4ccccc4)CC3)c2)c1`, the growth inhibition in assay [1] is 65% (active); in assay [4] it was 100% (active). Moreover, the inhibition in assay [2] was 28% (inactive); in assay [3] it was -1% (inactive). The result in assay [5], in assay [6], in assay [7] and in assay [8] was inactive.

For `CCOc1ccc(CN(CCc2ccc3c(c2)OCO3)Cc2cc(OC)ccc2O)cc1`, the growth inhibition in assay [1] is 88% (active); in assay [4] it was 96% (active). Besides, the inhibition is 3% (inactive) in assay [2] and -4% (inactive) in assay [3]. The outcome in assay [5], in assay [6], in assay [7] and in assay [8] was inactive.

For `Brc1cnc(NC2=NCCN2)c(Br)c1`, the growth inhibition is -1% (inactive) in assay [1] and 99% (active) in assay [4]. Also, the values for the inhibition in assay [2] and in assay [3] were -6% (inactive) and -3% (inactive), respectively. In addition, the result in assay [5], in assay [6], in assay [7] and in assay [8] was inactive.

With `O=C1c2ccccc2CCC1CCN1CC=C(c2c[nH]c3ccccc23)CC1` (configuration not stated), the growth inhibition was 83% (active) in assay [1] and 89% (active) in assay [4]. In addition, the inhibition is 5% (inactive) in assay [2] and 7% (inactive) in assay [3]. Moreover, the outcome in assay [5], in assay [6], in assay [7] and in assay [8] was inactive.

As for `O=C(Nc1ccc(Oc2ccccc2)cc1)NC1CCC(CN2CCC(c3c[nH]c4ccccc34)CC2)CC1` (configuration not stated), the growth inhibition was 97% (active) in assay [1] and 101% (active) in assay [4]. Also, the inhibition in assay [2] was 55% (active); in assay [3], 4% (inactive). The outcome in assay [5], in assay [6], in assay [7] and in assay [8] was inactive.

For `O=C(C=Cc1ccc(-c2ccccc2)cc1)NC1CCC(CN2CCC(c3c[nH]c4ccccc34)CC2)CC1` (configuration not stated), the growth inhibition in assay [1] is 85% (active) and 98% (active); in assay [4], 101% (active). Moreover, the inhibition was 43% (inactive) and 97% (active) in assay [2]; -7% (inactive) in assay [3]. Besides, the outcome in assay [5], in assay [6], in assay [7] and in assay [8] was inactive.

Turning to `CCC1(C)CC(CCNCc2ccccc2O)(c2ccc(F)cc2)CCO1` (configuration not stated), the growth inhibition is 32% (inactive) in assay [1] and 98% (active) in assay [4]. The inhibition in assay [2] is 20% (inactive); in assay [3], 6% (inactive). Besides, the outcome in assay [5], in assay [6], in assay [7] and in assay [8] was inactive.

In the case of `CC(=O)N(Cc1ccccc1-c1cccc(CNCc2ccc3c(c2)OCO3)c1)C1CCN(Cc2ccccc2)CC1`, the growth inhibition is 44% (inactive) in assay [1] and 85% (active) in assay [4]. The inhibition in assay [2] is 17% (inactive); in assay [3] it was -3% (inactive). For the same molecule, the outcome in assay [5], in assay [6], in assay [7] and in assay [8] was inactive.

As for `CCCC(=O)c1c(O)c2ccccc2oc1=O`, the growth inhibition in assay [1] is 1% (inactive); in assay [4], 93% (active). In addition, the inhibition was 11% (inactive) in assay [2] and -5% (inactive) in assay [3]. The result in assay [5], in assay [6], in assay [7] and in assay [8] was inactive.

With `CC(Cc1ccc(S(=O)(=O)N(C(C)C)C(C)C)cc1)NCC(O)c1cccc(C(F)(F)F)c1` (configuration not stated), the growth inhibition in assay [1] is 93% (active); in assay [4], 96% (active). Besides, the values for the inhibition in assay [2] and in assay [3] were 21% (inactive) and 4% (inactive), respectively. In addition, the result in assay [5], in assay [6], in assay [7] and in assay [8] was inactive.

With `O=S(=O)(NC1CCC(CN2CCC(c3c[nH]c4ccccc34)CC2)CC1)c1ccc(Cl)c(Cl)c1` (configuration not stated), the figures for the growth inhibition in assay [1] and in assay [4] were 32% (inactive) and 97% (active), respectively. The inhibition is 36% (inactive) in assay [2] and 0% (inactive) in assay [3]. The result in assay [5], in assay [6], in assay [7] and in assay [8] was inactive.

Consider `CN(C(=O)OCc1ccccc1)C1CCC(CCN2CCC3(CC2)C(=O)NCN3c2cccc(C(F)(F)F)c2)(c2ccccc2)CC1` (configuration not stated), for which the values for the growth inhibition in assay [1] and in assay [4] were 72% (active) and 80% (active), respectively. For the same molecule, the inhibition in assay [2] is 19% (inactive); in assay [3], -2% (inactive). The result in assay [5], in assay [6], in assay [7] and in assay [8] was inactive.
